TDP1 cell noCPT = qHTS for Inhibitors of human tyrosyl-DNA phosphodiesterase 1 (TDP1): qHTS in cells in absence of CPT | DT40 Tdp1-/- hTDP1 cells, no CPT, ATP luminescence, 48 h | Potency, µM (titrated, usually from 46.2 µM), for inactives: at the highest dose activity change, negative = growth inhibition, hits mostly inhibitors | 15% of 420,000 active | AID 686978, 2013; also: nearly all actives have a fitted effect of over 55% in size
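Growth of hTDP1-complemented DT40 Tdp1-knockout cells is measured by ATP luminescence after at least 48 hr compound exposure at 37 °C, with DMSO substituting for the 20 nM CPT used in the parallel screen.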
KB-V1 cytotox = kills drug-selected multidrug resistant KB-V1 cells. KB-V1 MDR cells viability, CellTiter-Glo, 72 h. Potency, µM (top dose mostly 46.1 µM), actives largely listed as cytotoxic. 3.4% of 400,000 active. AID 1347076; also: nearly all actives have a fitted effect of over 60% in size
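Compound-treated KB-V1 multidrug-resistant cells, 72 h, 37 degrees C; viability by CellTiter-Glo. Fitted qHTS curves give the values.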
DT40 TDP1 CPT = growth inhibition of DT40 Tdp1-/-;hTDP1 cells with camptothecin (screen for TDP1 inhibitors). chicken DT40 Tdp1-/-;hTDP1 cells + 20 nM CPT, ATP luminescence, 48 h. Potency, µM (highest dose often 46.2 µM), without a hit: top-dose activity change, negative = growth inhibition, most hits filed as inhibitors. 12% of 420,000 active; also: nearly all actives have a fitted effect of over 55% in size
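Cell growth measured by CellTiter-Glo luminescence after a minimum 48 h, 37 C compound exposure with 20 nM CPT in Tdp1-knockout DT40 cells stably expressing hTDP1, seeded 400/well; qHTS titration format.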
HT1080NT lethal = kills 2HG-producing HT-1080-NT fibrosarcoma cells | HT-1080-NT fibrosarcoma viability, CellTiter-Glo ATP luminescence, 48 h | Potency, µM (series often up to 46.1 µM), for inactives: top-dose activity, negative = less viability, usual class: cytotoxic | 1.6% of 360,000 active | AID 686970;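 also: NT is the 2HG producing partner of a matched IDH1 knockdown line; 0% = DMSO-treated cells and -100% = media-only wells without cells; nearly all actives have a fitted effect of over 55% in size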
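HT-1080-NT fibrosarcoma cells (2HG-overproducing), 750 cells/well in RPMI with 5% FBS, dosed after 2 h and incubated 48 h at 37C. CellTiter-Glo luminescence normalized to DMSO and no-cell wells; concentration-response curves fitted and classed.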
HT1080 IDH1KD tx = toxicity to HT-1080 IDH1 knockdown cells (counter line) | AID 686971 | HT-1080 IDH1 knockdown viability, ATP luminescence, 48 h | 2% of 360,000 active | Potency, µM (series often up to 46.1 µM), for inactives: at the top dose activity, negative = toxicity, most hits filed as cytotoxic;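 also: 0% = DMSO wells and -100% = cell-free medium wells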
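% activity derives from luminescence (CellTiter-Glo), normalised to DMSO and no-cell wells. HT-1080-IDH1KD cells, 750/well, had 48 h compound exposure at 37 °C.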
KB-3-1 cytotox = KB-3-1 parental cell cytotoxicity | KB-3-1 viability, CellTiter-Glo ATP luminescence, 72 h | Potency, µM (doses to about 46.1 µM), usual class: cytotoxic | 1.4% of 400,000 active; also: nearly all actives have a fitted effect of over 60% in size
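Viability of parental KB-3-1 cells, measured by CellTiter-Glo luminescence, followed a 72 h incubation at 37 °C with pinned compounds in phenol-red-free DMEM containing 10% FBS.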
Starred values were filed as active, the others as inactive; i = inactive; ? = inconclusive; nt = no result shown; ! = a repeat was not active; [ ] = dose if it differs, or a comment. Hits are enriched below; roughly 19% of the tested compounds scored in any of these assays. Calls follow the shape of the dose curve; as a rule, active = well fitted curve in the direction sought with a large enough effect; inconclusive = small, poorly fitted or top-dose-only effect, or another doubt; inactive = no such curve, though single readings can be large; an effect the other way counts as inactive or inconclusive. Unless noted, % is scaled to controls: 0 for no effect and ±100 for the full control effect; potency is read from the fitted curve at half-maximal effect.

SMILES	TDP1 cell noCPT	KB-V1 cytotox	DT40 TDP1 CPT	HT1080NT lethal	HT1080 IDH1KD tx	KB-3-1 cytotox
CCOC(=O)c1c(NC(=O)c2ccco2)sc2c1CCCCC2	29.1µM*	i	29.1µM*	2.5%	4.3%	i
O=C1[C@H](Cc2ccccc2)NCCCC[C@@H](c2ccc(Cl)cc2)N1Cc1ccccc1	13µM*	23.1µM*!	18.4µM*	?	?	?
CC(=O)Nc1ccc(S(=O)(=O)Nc2cccc(-c3nc4cc(C)ccc4o3)c2)cc1	20.6µM*	?	20.6µM*	-0.7%	15.3%	18.4µM*
Cc1ccc(-c2nnc(N3CCN(C(=O)CN4C(=O)c5ccccc5C4=O)CC3)c3ccccc23)cc1	?	i	?	11.9%	7.0%	i
CCOc1ccc(-c2cc(OC(=O)c3ccc(F)cc3)c3c(C)oc(C)c3c(=O)c2)cc1	16.4µM*	i	?	nt	nt	i
Cc1ccc(C(=O)NCCc2nc3ccccc3[nH]2)cc1[N+](=O)[O-]	?	i	-3.5%	-2.6%	-17.2%	i
CN(C)c1ccc(C(CNC(=O)c2ccc(C(C)(C)C)cc2)N2CCOCC2)cc1 (stereo not drawn)	20.6µM*	i	16.4µM*	nt	nt	i
Brc1cccc(-c2nnc3sc(CN4CCCCC4)cn23)c1	?	?	?	-2.1%	-16.6%	i
CCN1C(=O)[C@H]2[C@@H](c3ccc(-c4ccc(C(C)=O)cc4)c(OC)c3)N3CCCC[C@@]3(C(=O)OC)[C@H]2C1=O	16.4µM*	i	23.1µM*	0.0%	-10.6%	i
COc1ccc2ccccc2c1/C=N/NC(=O)c1nnn(-c2nonc2N)c1C(C)C	?	?	-28.4%	-18.1%	?	i
CCOC(=O)c1sc(/S(C)=N\S(=O)(=O)c2cccc(Cl)c2)c2c1CCC=C2 (stereo not drawn)	16.4µM*	i	?	-2.5%	6.5%	i
COc1ccc(-c2csc(N(CCCN(C)C)C(=O)c3ccccc3C)n2)cc1	4.61µM*	i	3.66µM*	?	?	i
Cc1ccccc1Nc1nn2c(=O)c3ccc(C(=O)N4CCCC(C)C4)cc3nc2s1 (stereo not drawn)	16.4µM*	i	14.6µM*	-0.6%	10.5%	i
CCOC(=O)c1sc(NC(=O)Nc2ccc(F)cc2)nc1C	?	?	?	-7.1%	-1.8%	?
CC(=O)OC1(C(C)=O)CCC2C3CC4OC45CC(O)CCC5(C)C3CCC21C (stereo not drawn)	-17.1%	i	1.3%	?	6.3%	i
CCOc1ccc(C(=S)NC2CCCCC2)cc1OC	?	16.4µM*	?	3.7%	-0.4%	i
Cc1ccccc1C(=O)Oc1cc(-c2ccc3c(c2)OCO3)cc(=O)c2c(C)oc(C)c12	?	i	?	nt	nt	i
COc1cc(/C=C/c2noc(-c3ccccc3O)n2)cc(OC)c1OC	?	i	1.9%	-12.5%	-14.4%	i
COc1ccc(-c2c3c(cc4ncn(Cc5ccccc5)c24)COC3=O)cc1	23.1µM*	i	?	1.9%	6.6%	i
CC1(C)OC(=O)C=C[C@@]2(C)C1C[C@@H](O)[C@]1(C)C2CC[C@@]2(C)C(c3ccoc3)OC(=O)[C@H]3O[C@]321 (stereo partly drawn)	?	nt	-21.9%[9.04 µM]	nt	nt	nt
Cc1cc(-c2ccc(C)c(S(=O)(=O)NCCC(C)N3CCCCCC3)c2)on1 (stereo not drawn)	-19.9%	?	-19.5%	-1.9%	-0.6%	i
CN(C)C(=O)c1ccc(-c2ccc3ncnc(Nc4ccccc4)c3c2)cc1	1.46µM*	nt	?	nt	nt	nt
COc1cc(/C=C2\C(=N)N3N=C(C)SC3=NC2=O)cc(Cl)c1OCCOc1ccc(NC(C)=O)cc1	18.9%	i	-2.8%	13.5%	17.0%	i
COc1ccccc1NS(=O)(=O)c1ccc2[nH]c(=S)oc2c1	-9.9%	i	-1.7%	2.9%	-0.7%	i
N#CCC1c2ccccc2CCN1C(=O)Nc1ccc(Cl)cc1 (stereo not drawn)	-15.8%	i	-15.8%	7.2%	-29.7%	i
SMILES	TDP1 cell noCPT	KB-V1 cytotox	DT40 TDP1 CPT	HT1080NT lethal	HT1080 IDH1KD tx	KB-3-1 cytotox
Cc1cc2nc(CO)[nH]c2cc1C	3.8%	i	0.5%	-1.0%	-0.4%	i
Cc1nn(C)c(Cl)c1CN1CCC(CO)(CCOc2ccccc2)CC1	?	?	-20.2%	-6.5%	-0.6%	i
O=C(NCCN1C(=O)S/C(=C/c2cccnc2)C1=O)c1cccs1	?	i	?	-0.5%[9.24 µM]	-1.8%	i
C=CCn1c(C)cc(C(=O)COC(=O)[C@@H](NC(=O)c2ccccc2Cl)C(C)C)c1C	?	i	?	17.4%	13.1%	i
COC(=O)c1sccc1-c1ccc(C(=O)Nc2cccnc2)o1	?	5.8µM*	?	-1.4%	3.4%	i
COc1c(O[C@@H]2O[C@H](CO)[C@@H](O)[C@H](O)[C@H]2O)cc2c(c1OC)-c1ccc(SC)c(=O)cc1[C@@H](NC(C)=O)CC2	-0.9%[21.1 µM]	nt	12.4%[21.1 µM]	nt	nt	nt
COc1ccc(C(C)(NC(C)=O)c2nc(-c3cnc4ccccc4c3)cs2)cc1 (stereo not drawn)	?	i	?	3.3%	-1.8%	i
O/N=C/c1ccccc1OCc1ccccc1Cl	-17.8%	i	1.0%	?	-13.6%	i
Cn1cnnc1Sc1ccc(CN2CCOc3ccc(C4=CCCCC4)cc3C2)o1	?	nt	-1.2%[9.04 µM]	nt	nt	nt
O=C(C[C@H]1C/C=C\CC[C@@H](Cc2ccc(F)cc2)C(=O)OC[C@H]2CCCN2C1=O)N[C@H](CO)Cc1ccccc1	20.6µM*	i	?	0.9%	0.3%	i
OCC1(Cc2ccccc2)CCN(CCCC2CCCC2)CC1	?	i	?	8.8%	11.1%	i
O=[N+]([O-])c1cc(/C=N/OCc2c(Cl)cccc2Cl)ccc1N1CCOCC1	-29.4%	13µM*	?	3.9%	1.5%	?
COc1cccc(NC(=O)Nc2ccc(C(C)(C)C)cc2)c1	23.1µM*	i	?	16.4µM*	?	?
C[C@H](CO)N1C[C@H](C)[C@@H](CN(C)S(=O)(=O)c2ccccc2)Oc2ccc(NC(=O)C3CCCCC3)cc2C1=O	?	i	?	-3.1%	5.4%	i
OC(c1ccccc1)(c1ccc(F)cc1)C(c1ccccc1)N1CCOCC1 (stereo not drawn)	18.4µM*	i	16.4µM*	?	-24.5%	?

Screening results (PubChem)
